Measured values published in the supplement of paper PMC11172423.
Unmarked numbers belong to inactive results.

Experiments:
[1] = test system: Falciformispora senegalensis CBS197.79; assay: growth relative to untreated control; higher = less inhibition, active = 20 or less
Outline: (§1)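 In 96-well plates, suspended hyphal fragments of M. mycetomatis MM55 or F. senegalensis CBS197.79 were exposed to compound at 100 or 25 µM for 7 days at 37 °C. The suspension medium was colourless RPMI 1640 with L-glutamine and MOPS, adjusted to 68–72% transmission at 660 nm. Viability was measured with MTS (2 h, 490 nm) or resazurin (600 nm). Growth means metabolic activity compared with the untreated growth control after blank correction of both with medium plus dye.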

[2] = test system: Madurella mycetomatis MM55; assay: as above
Outline: as §1

SMILES	growth ([1]; 25 µM)	growth ([1]; 100 µM)	growth ([2]; 25 µM)	growth ([2]; 100 µM)
COC(=O)N[C@H](C(=O)N1CCC[C@H]1c1ncc(-c2ccc(-c3ccc(-c4cnc([C@@H]5CCCN5C(=O)[C@@H](NC(=O)OC)C(C)C)[nH]4)cc3)cc2)[nH]1)C(C)C	114%	99.8%	82.5%	85.6%
CN[C@@H]1[C@H](O)[C@H](NC)[C@H]2O[C@@]3(O)C(=O)C[C@@H](C)O[C@H]3O[C@@H]2[C@H]1O	105%	102%	99.5%	71.3%
O=C(NC1CCN(CCOc2ccc(Cl)cc2)CC1)c1c[nH]c2ccncc2c1=O	73.5%	84.8%	90.2%	102%
CC(C)(C)Cn1c(N)nc2ccc(-c3[nH]c(C(C)(C)C)nc3-c3ccc(F)cc3)nc21	100%	55%	82.9%	3.85% (active)
C/C=C/C[C@@H](C)[C@@H](O)[C@H]1C(=O)N[C@@H](CC)C(=O)N(C)CC(=O)N(C)[C@@H](CC(C)C)C(=O)N[C@@H](C(C)C)C(=O)N(C)[C@@H](CC(C)C)C(=O)N[C@@H](C)C(=O)N[C@H](C)C(=O)N(C)[C@H](CC(C)C)C(=O)N(C)[C@@H](CC(C)C)C(=O)N(C)[C@@H](C(C)C)C(=O)N1C	113%	94.5%	79%	68.9%
CCCCCOc1ccc(-c2ccc(-c3ccc(C(=O)N[C@H]4C[C@@H](O)[C@@H](O)NC(=O)[C@@H]5[C@@H](O)[C@@H](C)CN5C(=O)[C@H]([C@@H](C)O)NC(=O)[C@H]([C@H](O)[C@@H](O)c5ccc(O)cc5)NC(=O)[C@@H]5C[C@@H](O)CN5C(=O)[C@H]([C@@H](C)O)NC4=O)cc3)cc2)cc1	84.5%	67.5%	92.9%	54.2%
COc1cccc2c1CCCC2CCCN1CCN(C2CCCCC2)CC1 (stereo not given)	101%	103%	75.4%	68.7%
Cc1ccc(-c2ccc(C3(CN)CCOCC3)cc2)cn1	59%	25.4%	41.4%	6.97% (active)
O=C(Nc1cccc(-c2n[nH]c3ccc(-c4n[nH]c(C5CCCN5)n4)cc23)c1)C1CC1 (stereo not given)	102%	95%	62.4%	36.4%
CCc1ccc2c(c1O)CCN(C)C2Cc1ccccc1Cl (stereo not given)	78.3%	27.8%	21.4%	6.23% (active)
Cc1cccc(-c2noc(-c3ccccc3)n2)c1	86.3%	99.4%	90.6%	68.5%
CC(C)n1ncc2c(C(=O)N3CCCc4ccccc43)cc(-c3ccccc3)nc21	82.5%	89.8%	71.5%	59.8%
CO[C@@H](C(=O)N1Cc2[nH]nc(NC(=O)c3ccc(N4CCN(C)CC4)cc3)c2C1)c1ccccc1	103%	102%	94%	77.7%
CCCCN(CCCC)CC(O)c1cc(Cl)cc2c1-c1ccc(Cl)cc1/C2=C/c1ccc(Cl)cc1 (stereo not given)	98.7%	96.3%	107%	87.9%
COc1ccc(-c2nc3c(NCc4ccccc4)nccc3[nH]2)c(OC)c1	63.7%	26.6%	6.23% (active)	7.79% (active)
O=C(NCCN1CCCCC1)c1cncc(-c2ccc(Cl)c(Cl)c2)c1	95.7%	30.1%	52.1%	5.8% (active)
FC(F)(F)c1cc(Cl)cc(Nc2nc3cnc(NC4CCC4)cc3[nH]2)c1	70.6%	10.8% (active)	109%	27%
C=CC(=O)Nc1cc(Nc2nccc(-c3cn(C)c4ccccc34)n2)c(OC)cc1N(C)CCN(C)C	7.88% (active)	12.6% (active)	3.84% (active)	2.43% (active)
C[C@@H](O[C@H]1OCCN(Cc2n[nH]c(O)n2)[C@H]1c1ccc(F)cc1)c1cc(C(F)(F)F)cc(C(F)(F)F)c1	104%	103%	89.8%	5.09% (active)
Fc1cccc(-c2ccc3c(c2)CC(NCc2c[nH]c4cnccc24)C3)c1 (stereo not given)	6.11% (active)	14.3% (active)	5.29% (active)	5.16% (active)
C[C@H](NC(=O)c1cc2c(F)cccc2[nH]1)c1ccccc1	84.1%	68.4%	20.7%	7.43% (active)
Cc1ccc(Cl)cc1NC(=O)c1c(-c2ccccc2Cl)noc1C	79.7%	80.1%	32.8%	131%
c1ccc(Nc2cc(Nc3cc(-c4ccccc4)[nH]n3)nc3ccnn23)cc1	67.4%	59.7%	8.39% (active)	10.5% (active)

SMILES	growth ([1]; 25 µM)	growth ([1]; 100 µM)	growth ([2]; 25 µM)	growth ([2]; 100 µM)
COc1ccc(-c2cnc3c(-c4ccccc4)c(-c4ccccc4)nn3c2N)cc1OC	93.2%	83.3%	86.3%	70.2%
Cn1nc(C(=O)Nc2ccc(F)c(Cl)c2)c2c1-c1ccccc1S(=O)(=O)C2	99.8%	117%	86.8%	104%
CO[C@H]1C[C@H](O[C@@H]2/C(C)=C/C[C@@H]3C[C@@H](C[C@]4(CC[C@H](C)[C@@H](C5CCCCC5)O4)O3)OC(=O)[C@@H]3C=C(C)/C(=N/O)[C@H]4OC/C(=C\C=C\[C@@H]2C)[C@]43O)O[C@@H](C)[C@@H]1O	97.5%	89.3%	88.8%	111%
C[C@@H](C1CCCCC1)n1c(-c2cc3c(cc2Br)OCO3)nc2cc(C(=O)Nc3ccc(C#N)cc3)ccc21	106%	102%	109%	89%
CCN(CC)CCNc1nc(Nc2cccc(OC)c2)c2cnn(-c3ccccc3)c2n1	76.3%	17.5% (active)	5.18% (active)	4.88% (active)
O=C(Nc1cccc(Cl)c1)c1ccnc(N2CCC(N3CCCC3)CC2)c1	95.5%	28.1%	73.7%	5.81% (active)
Cc1nc(NC2(c3ccc(C#N)cc3)CC2)nc(NCC2COC2)c1C	97.1%	96.2%	87.8%	22.3%
N#Cc1ccc(-c2ccc3nc(Oc4ccc(C(F)(F)F)cn4)cn3c2)nc1	101%	109%	32.3%	82.2%
c1cc(-c2n[nH]c3ccc(-c4n[nH]c(C5CCCN5)n4)cc23)ccc1CNC1CC1 (stereo not given)	88.8%	84.8%	70.2%	31.7%
OCCN1CCc2nc(NCc3ccc(F)cc3F)nc(NC34CC(C3)C4)c2CC1	69.4%	19.8% (active)	32.2%	5.18% (active)
CC(C)(C)Nc1ncc2nc(Nc3cc(Cl)cc(C(F)(F)F)c3)n([C@H]3C[C@H](N)C3)c2n1	50.9%	11.3% (active)	7.82% (active)	5.73% (active)
CCN1CCN(C2CCN(C(=O)COc3ccc(-c4ccccc4F)cc3)CC2)CC1	99.8%	6% (active)	105%	41.1%
CC(C)(C)Nc1ncc2nc(Nc3cccc(C(F)(F)F)c3)n(CC3CCNC3)c2n1 (stereo not given)	94.5%	91.5%	114%	3.65% (active)
CCSc1ccc2c(c1)N(CCCN1CCN(C)CC1)c1ccccc1S2	7.2% (active)	11.7% (active)	3.68% (active)	3.76% (active)
CS(=O)(=O)c1ccc(-c2cnn3c2NC(c2cccc(S(=O)(=O)C4CC4)c2)CC3)cc1 (stereo not given)	72.5%	88.1%	97.1%	82.5%
C[C@@H]1CCCN1CCc1cc2cc(-c3ccc(C#N)cc3)ccc2o1	98.4%	17.8% (active)	71.7%	4.57% (active)
O=c1[nH]ccc2nc(N[C@@H]3CCNC3)nc(Nc3ccc4c(c3)S(=O)(=O)CC4)c12	90.7%	113%	62.9%	104%
Cc1cc(Cl)ccc1NC(=S)N(C)C	98.6%	88.2%	106%	147%
CC(C)(C)NCc1cc(Nc2ccnc3cc(Cl)ccc23)c2c(c1O)CCCC2	106%	101%	113%	95.1%
O=c1c(Cl)c(OCc2ccc(Cl)nc2)cnn1-c1ccc(Cl)c(Cl)c1	92.2%	103%	61.7%	62.1%
Cc1nn(C)c(Oc2ccccc2)c1C=NOCc1ccc(C(=O)OC(C)(C)C)cc1	95%	89%	83.5%	102%
N#Cc1cccc(C(=O)NC2CCN(c3ccnc(Nc4ccc(F)cc4)n3)C2)c1 (stereo not given)	89.5%	88.1%	84.1%	85.8%
